In all, about 330,000 compounds went through this assay and about 4,900 (1.5%) were called active.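 Rule for the calls: active = inhibition above the mean inhibition across the screen plus 3 SD (cut at about 25% in these data); inactive = the rest.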 For the sample, actives were picked, then their nearest neighbours and some compounds at random.
Target: Platelet-activating factor acetylhydrolase (Homo sapiens) (UniProt Q13093)
Experiment: inhibition of plasma PAF acetylhydrolase – biochemical, fluorescence polarization, human, primary screen (AID 463082);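 note: inhibitors block binding of the rhodamine activity-based probe so polarization drops; 0% = enzyme with DMSO and 100% = wells lacking pPAFAH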
Details: recombinant pPAFAH, FP-rhodamine probe fluorescence polarization; at 3.39 µM; hits give high values

Platelet-activating factor acetylhydrolase (Homo sapiens), sequence (Q13093 whole entry, looked up): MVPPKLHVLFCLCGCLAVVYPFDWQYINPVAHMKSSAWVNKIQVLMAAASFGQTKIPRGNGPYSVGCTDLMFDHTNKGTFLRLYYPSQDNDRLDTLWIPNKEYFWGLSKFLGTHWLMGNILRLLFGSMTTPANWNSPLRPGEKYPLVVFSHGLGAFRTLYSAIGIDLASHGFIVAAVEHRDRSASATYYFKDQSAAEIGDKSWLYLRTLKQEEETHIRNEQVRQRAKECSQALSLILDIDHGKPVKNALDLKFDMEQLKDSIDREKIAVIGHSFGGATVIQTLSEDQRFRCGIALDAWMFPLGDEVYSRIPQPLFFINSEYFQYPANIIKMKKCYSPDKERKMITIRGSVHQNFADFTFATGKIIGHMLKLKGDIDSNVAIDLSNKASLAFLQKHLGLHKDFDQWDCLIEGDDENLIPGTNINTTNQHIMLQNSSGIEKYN

inhibition, inactive:
CC(=O)N1CCN(C(=O)C2(NC(=O)Nc3ccc(C)cc3)CCCCC2)CC1 -3.87%
COc1ccc(C(CNC(=O)c2ccc(NS(=O)(=O)c3ccc(F)c(C)c3)cc2)N(C)C)cc1 (stereo not drawn) 7.73%
CCOC(=O)c1c(N=CN(C)C)c(C#N)c2n1CCCC2 -0.32%
CCN(C(=O)COC(=O)c1cc(NS(=O)(=O)c2ccc(Cl)c([N+](=O)[O-])c2)ccc1O)C1CCCCC1 -1.02%
CCCCOc1ccc(NC(=O)[C@@H]2CCCN2C(=O)C2CCN(S(=O)(=O)c3ccc(C)cc3)CC2)cc1 11.9%
Cc1ccccc1OCC(=O)NNC(=O)c1cc(S(=O)(=O)N(C)C)ccc1N1CCCC1 -0.66%
CCCCCCCC(=O)OC(CN1CCCCCC1)CN1CCCC1=O (stereo not drawn) -5.64%
CC(=O)N1CCc2cc(Br)cc(S(=O)(=O)CCC(=O)Nc3c(C)n(C)n(-c4ccccc4)c3=O)c21 7.96%
COc1ccc(C(CNC(=O)c2cccc(S(=O)(=O)Nc3ccccc3Cl)c2)N2CCOCC2)cc1 (stereo not drawn) -3.75%
Cc1ccc(S(=O)(=O)N2CCN(CC(=O)N/N=C/c3cc([N+](=O)[O-])ccc3Cl)CC2)cc1 3.66%
Cc1cc(NC(=O)CSc2nnc(-c3ccco3)n2N)no1 1.38%
Cc1ccc(CSc2nsc(C)c2C#N)cc1 8.61%
COCCNc1cc(-c2ccccc2)nc2cc(-c3cccc(F)c3)nn12 -13.5%
Cc1c(C(=O)N/N=C/c2ccccc2)[nH]c2c([N+](=O)[O-])cccc12 2.71%
O=C(Nc1ccc(C(F)(F)F)cc1)c1cccc(-n2cnnn2)c1 -6.56%
O=C(CN1CCN(c2cccc(Cl)c2)CC1)Nc1ccc(S(=O)(=O)N2CCOCC2)cc1 5.13%
CCSCc1nc(N)nc(NCCc2ccccc2)n1 5.83%
COc1cc(OC)cc(C(=O)NNC(=O)Cc2cccs2)c1 19.8%
CC(=O)c1ccc(NC(=O)CCc2nnc3ccc(NCc4ccco4)nn23)cc1 -0.96%
NS(=O)(=O)c1ccc(CNC(=O)c2cccc(Oc3ccccc3)c2)cc1 4.17%
COc1ccc(-n2nnnc2-c2nc3ccccc3s2)cc1 -4.42%
O=C(COC(=O)c1ccco1)NCc1ccc(Cl)cc1 0.66%
COc1cc(NC(=O)CCS(=O)(=O)c2ccc3c(c2)oc(=O)n3C)cc(OC)c1 3.91%
COc1ccc(-c2csc3ncnc(N4CCN(S(=O)(=O)c5cccc(F)c5)CC4)c23)cc1 3.15%
CCc1cccc(C)c1NC(=O)CSc1nnc(-c2ccco2)n1N -2.12%
CC(C)n1c(=S)[nH]c2cc(C(F)(F)F)ccc21 3.35%
O=C(COc1ccc(NC(=O)c2ccccc2[N+](=O)[O-])cc1)c1ccc(F)cc1 0.54%
Cc1ccc(C(=O)OCC(=O)NC(=O)Cc2ccccc2)c(O)c1 5.13%
Cc1cc(=O)n2nc(N3CCCC(C(=O)NCc4cccc(Cl)c4)C3)sc2n1 (stereo not drawn) 1.7%
COc1ccc(C(=O)Nc2cc(C)c(NC(=O)c3ccccc3OC)cn2)cc1 2.94%
COc1ccc(C2=NN(c3nc4ccccc4s3)C(=O)C2)cc1 10.8%
Cc1ccccc1Cn1nc(C)c(NC(=O)C(F)(F)F)c1C -5.3%
O=C(Nc1ccc2c(c1)OCO2)C1CC(c2c(F)cccc2Cl)=NO1 (stereo not drawn) 1.16%
CCCCN1C(=O)C(=O)N(CC(=O)Nc2cccc(C(C)=O)c2)C1=O -0.13%
COc1ccc(S(=O)(=O)Nc2cccc3c2O[C@H](CN(C)S(=O)(=O)c2ccc(OC)cc2)[C@@H](C)CN([C@H](C)CO)C3=O)cc1 3.76%
CC(NC(=S)NC1CCCCC1)C(c1ccccc1)N1CCOCC1 (stereo not drawn) 2.17%
CN(CC(=O)NC1CCCC1)S(=O)(=O)c1cnc[nH]1 5.78%
CC(C)Oc1c(Br)cc(Br)cc1/C=N/NC(N)=S 1.45%
O=[N+]([O-])c1ncc(Br)cc1Nc1ccccc1 0.58%
COc1ccc(S(=O)(=O)N(C)C[C@@H]2Oc3ccc(NC(=O)Nc4c(C)noc4C)cc3C(=O)N([C@H](C)CO)C[C@@H]2C)cc1 1.97%
O=C(N/N=C\c1cccnc1)c1cc(-c2ccccc2)nc2c(Cl)cccc12 -1.21%
O=C1Cc2cc(S(=O)(=O)Nc3cccc(F)c3)ccc2N1 24.4%
COc1ccc(/C=C2\SC(=S)N(CCCC(=O)NC3CCCC3)C2=O)cc1OC -4.96%
CC(C)N(C(=O)[C@H]1C[C@H](CC(=O)NC(C)(C)C)C(=O)N2CCc3c([nH]c4ccc(Cl)cc34)[C@]12C)C(C)C 3.29%
CN(C(=O)CSc1nnc(-c2ccc3c(c2)OCO3)o1)C1CCS(=O)(=O)C1 (stereo not drawn) -3.28%
Cc1ccc(-c2ccnc3[nH]n(-c4ccccc4)c(=O)c23)cc1 2.79%
CCN(CC)S(=O)(=O)c1ccc(N2CCOCC2)c(NC(=O)C(C)Oc2ccc(F)cc2)c1 (stereo not drawn) 10.3%

inhibition, active:
Cc1ccc(NC(=O)Cc2nc(COC(=O)C(C)NS(=O)(=O)c3ccc(C)cc3)cs2)cc1 (stereo not drawn) 32.8%
CCN1CC=C2C(C#N)=C(N)C(C#N)(C#N)[C@H](c3ccoc3)[C@H]2C1 25.2%
COc1ccc(NC(=O)COC(=O)c2ccc(NS(=O)(=O)/C=C/c3ccccc3)cc2)cc1 33.1%
Cc1cc(/C=N/NC(=O)CC2(C)OCCO2)c(C)n1-c1ccc(Cl)c(Cl)c1 27.6%
O=C(COc1ccc(S(=O)(=O)NCCc2ccccc2)cc1)N1CCCC1 26.8%
Cc1cc2nc3c(=O)n(Cc4ccccc4)c(=O)[nH]c3nc2cc1N 59.1%
COc1ccccc1C(CNC(=O)c1cccc(S(=O)(=O)Nc2ccc(F)cc2)c1)N(C)C (stereo not drawn) 28.3%
C/C(=N\Nc1cccc(C(=O)O)c1)c1ccc2c(c1)Nc1ccccc1S2 32.8%
Cc1ccc(Nc2nc(CSc3nnnn3-c3ccccc3)cc(=O)[nH]2)cc1 27.2%
COC(=O)c1ccc(C(NC(=O)OCc2ccccc2)/C(C)=C/[C@@H](C)C(=O)NCc2ccc(OC)c(OC)c2)cc1 (stereo partly drawn) 40.4%
CN1C(=O)/C(=C/c2ccco2)SC1=Nc1cccc(C(=O)O)c1 25.1%
